# Data from PubChem BioAssay.
# The source made the active and inactive calls.
# Tests used:
# [1] = anti-His antibody binders, primary screen, artefact control for SMM control protein annotation, biochemical, small-molecule microarray, 635 nm fluorescence (AID 1128); details: anti-His Alexa647 antibody binding, higher = more signal;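 note: score merges feature fluorescence with signal-to-noise for each printed compound spot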
# [2] = system: Human papillomavirus type 1a E7 protein (residues 1-88); assay: HPV1a E7 small-molecule binders, primary screen, biochemical, small-molecule microarray, residues 1-88, 635 nm (AID 1129); details: small-molecule microarray binding, fluorescence 635 nm; higher = more signal
# [3] = molecular target: Focal adhesion kinase 1 (Homo sapiens) (UniProt Q05397); assay: small-molecule microarray binders of FAK, primary screen, biochemical, 635/667 nm fluorescence, BSA, DTT (AID 1130); details: PTK2 binding, 635 nm fluorescence, higher = more signal;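 note: composite of spot emission at 667 nm and signal to noise over triplicate slides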
# [4] = system: Fibrinogen (Alexa647-labelled); assay: fibrinogen binders on compound microarrays, profiling panel, artefact control for SMM control-protein annotation, biochemical, small-molecule microarray, 635/667 nm fluorescence (AID 1131); details: fibrinogen-A647 binding fluorescence, higher = more signal;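 note: z-score merges 667 nm fluorescence with per-spot signal-to-noise over triplicate slides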
# [5] = molecular target: Follistatin (Homo sapiens) (UniProt P19883); assay: follistatin binders on small-molecule microarrays, primary screen, biochemical, small-molecule microarray, 635/667 nm fluorescence (AID 1132); details: FST binding, 635 nm fluorescence, higher = more signal
# [6] = molecular target: Fibroblast growth factor 2 (Homo sapiens) (UniProt P09038); assay: FGF2 binders on small-molecule microarrays, primary screen, biochemical, small-molecule microarray, 635/667 nm fluorescence (AID 1133); details: small-molecule microarray binding, FGF2, fluorescence 635/667; higher = more signal
# [7] = mitochondrial membrane potential change in A549 cells, profiling panel, cell-based, JC-1 fluorescence, basal, 24 h, 100 nL (AID 1138); details: higher = more signal;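 note: A549 lung adenocarcinoma cells under basal conditions with no added stimulus; test concentration not given here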
# Lefty1 = Lefty1 binders on small-molecule microarrays, primary screen, biochemical, small-molecule microarray, 635/667 nm fluorescence (AID 1139); details: small-molecule microarray binding, fluorescence 635/667; higher = more signal
# [8] = system: wheat germ agglutinin (Triticum aestivum), Alexa647-labelled; assay: wheat germ agglutinin binders on compound microarrays, profiling panel, artefact control for SMM control-protein annotation, biochemical, small-molecule microarray, 635/667 nm fluorescence (AID 1140); details: WGA-A647 binding, 635 nm fluorescence, higher = more signal;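 note: score merges 667 nm feature emission with signal to noise over triplicate slides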
# [9] = molecular target: Luciferin 4-monooxygenase (Photinus pyralis) (UniProt P08659); assay: firefly luciferase enzyme inhibitors, primary screen, biochemical, luminescence, purified enzyme, 2006 set (AID 1141); details: SteadyGlo luminescence, 30 min, higher = more signal, called active from +8 up or from −8 down;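 note: cell-free assay with purified firefly luciferase at 100 ng per well in PBS; test concentration not given here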
# Chain of Luciferin 4-monooxygenase (Photinus pyralis) (P08659 whole entry, looked up): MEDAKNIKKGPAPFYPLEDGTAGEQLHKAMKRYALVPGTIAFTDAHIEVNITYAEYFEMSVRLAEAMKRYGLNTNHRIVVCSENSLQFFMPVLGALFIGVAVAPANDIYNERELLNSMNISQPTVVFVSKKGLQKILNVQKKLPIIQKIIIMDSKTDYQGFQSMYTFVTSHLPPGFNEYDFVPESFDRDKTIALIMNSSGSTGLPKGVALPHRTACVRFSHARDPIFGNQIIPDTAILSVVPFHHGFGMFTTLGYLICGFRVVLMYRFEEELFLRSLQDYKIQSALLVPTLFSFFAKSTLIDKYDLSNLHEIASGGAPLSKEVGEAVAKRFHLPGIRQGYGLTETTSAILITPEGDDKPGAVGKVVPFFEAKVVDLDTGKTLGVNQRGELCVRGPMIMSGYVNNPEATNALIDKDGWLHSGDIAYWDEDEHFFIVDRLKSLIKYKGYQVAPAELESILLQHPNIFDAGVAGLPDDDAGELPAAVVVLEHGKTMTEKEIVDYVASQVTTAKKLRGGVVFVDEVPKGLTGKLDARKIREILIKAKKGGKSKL
# Chain of Focal adhesion kinase 1 (Homo sapiens) (Q05397 whole entry, looked up): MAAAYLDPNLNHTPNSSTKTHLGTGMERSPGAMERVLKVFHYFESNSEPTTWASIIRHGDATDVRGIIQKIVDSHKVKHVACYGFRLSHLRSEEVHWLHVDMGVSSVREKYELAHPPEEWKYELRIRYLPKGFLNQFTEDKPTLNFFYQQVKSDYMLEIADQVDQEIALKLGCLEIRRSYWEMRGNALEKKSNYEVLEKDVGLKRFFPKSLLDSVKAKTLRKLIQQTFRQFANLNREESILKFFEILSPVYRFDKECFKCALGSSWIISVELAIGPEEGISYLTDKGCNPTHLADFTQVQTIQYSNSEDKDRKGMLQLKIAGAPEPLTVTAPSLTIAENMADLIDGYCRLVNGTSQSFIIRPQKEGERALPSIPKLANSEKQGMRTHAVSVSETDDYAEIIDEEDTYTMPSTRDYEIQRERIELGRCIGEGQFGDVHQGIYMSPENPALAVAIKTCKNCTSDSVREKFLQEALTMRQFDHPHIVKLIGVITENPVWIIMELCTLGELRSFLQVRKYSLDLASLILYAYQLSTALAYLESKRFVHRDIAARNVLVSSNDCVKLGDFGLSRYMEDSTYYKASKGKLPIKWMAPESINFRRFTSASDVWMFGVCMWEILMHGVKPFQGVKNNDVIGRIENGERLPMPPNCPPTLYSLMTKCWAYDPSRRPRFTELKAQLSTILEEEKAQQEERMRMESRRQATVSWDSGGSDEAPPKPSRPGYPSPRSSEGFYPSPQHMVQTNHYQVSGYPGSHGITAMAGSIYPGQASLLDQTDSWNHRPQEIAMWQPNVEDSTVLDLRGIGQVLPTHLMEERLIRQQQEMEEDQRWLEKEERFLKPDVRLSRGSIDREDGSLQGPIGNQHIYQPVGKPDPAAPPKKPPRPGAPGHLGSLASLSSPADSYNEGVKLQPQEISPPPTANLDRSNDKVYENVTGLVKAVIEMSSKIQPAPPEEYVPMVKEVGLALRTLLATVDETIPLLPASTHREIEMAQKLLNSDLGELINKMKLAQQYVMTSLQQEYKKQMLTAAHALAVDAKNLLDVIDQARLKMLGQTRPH
# Chain of Fibroblast growth factor 2 (Homo sapiens) (P09038 whole entry, looked up): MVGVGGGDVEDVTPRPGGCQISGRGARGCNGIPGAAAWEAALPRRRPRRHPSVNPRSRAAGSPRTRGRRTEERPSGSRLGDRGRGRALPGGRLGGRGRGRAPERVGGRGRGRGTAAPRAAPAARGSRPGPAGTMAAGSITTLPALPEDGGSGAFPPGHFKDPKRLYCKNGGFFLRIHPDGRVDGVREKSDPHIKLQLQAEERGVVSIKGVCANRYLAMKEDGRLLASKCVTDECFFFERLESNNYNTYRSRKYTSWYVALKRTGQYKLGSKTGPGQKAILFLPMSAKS
# Chain of Follistatin (Homo sapiens) (P19883 whole entry, looked up): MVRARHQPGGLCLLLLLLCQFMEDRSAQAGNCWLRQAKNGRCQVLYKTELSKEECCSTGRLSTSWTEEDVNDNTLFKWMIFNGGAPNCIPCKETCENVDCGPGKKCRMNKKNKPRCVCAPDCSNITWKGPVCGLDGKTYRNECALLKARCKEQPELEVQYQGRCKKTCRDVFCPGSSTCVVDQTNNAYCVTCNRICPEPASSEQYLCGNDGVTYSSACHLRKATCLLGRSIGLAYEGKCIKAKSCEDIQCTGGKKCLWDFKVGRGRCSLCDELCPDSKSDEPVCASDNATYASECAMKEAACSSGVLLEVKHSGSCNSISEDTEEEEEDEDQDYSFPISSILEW
Compound,composite z-score [1],composite z-score [2],composite z-score [3],composite z-score [4],composite z-score [5],composite z-score [6],z-score [7],composite z-score (Lefty1),composite z-score [8],z-score [9]
Cc1cc2c(nc1C)CCCCN2CC(C)ON=C[C@@H](C)[C@H](OCc1ccccc1)C(C)C (stereo not given in full),1.92,-0.598,-0.69,-2.1,-1.88,-1.78,-1.26,-0.913,-0.765,-0.29 (inactive)
CO[C@@H]1COC(=O)[C@H](CCSC)NC(=O)CC=C[C@@H](C)COC(=O)[C@H](C)NC(=O)CC=C[C@H]1C,-0.229,0.255,-0.342,-0.433,0.96,1.62,0.812,1.2,-0.543,-1.2 (inactive)
C[C@H]1COC(=O)[C@@H]2CCCN2C(=O)[C@@H](C)COC(=O)[C@H](Cc2ccccc2)NC1=O,0.305,0.767,0.0349,0.208,0.42,0.458,-0.731,0.96,0.111,1.48 (inactive)
C[n+]1ccc(-c2ccc(CO)cc2)cc1,0.658,-0.676,-0.332,-0.168,1.55,1.35,-0.666,1.61,1.48,-0.288 (inactive)
Cc1ccc(S(=O)(=O)n2c3ccccc3c3nnc(C(=O)c4ccccc4)nc32)cc1,-0.252,-0.0414,-0.0158,-1.08,0.583,0.978,-1.99,0.0671,-0.218,-4.76 (inactive)
COc1ccc(O[C@H]2C=C[C@@H](c3ccccc3)O[C@@H]2COC(=O)CCC(C)=NO[C@@H]2O[C@H](COC(C)=O)[C@@H](OC(C)=O)[C@H](OC(C)=O)[C@H]2OC(C)=O)cc1,0.487,0.795,-0.234,0.708,0.293,0.641,-0.388,0.742,0.262,1.16 (inactive)
O=C1CCCC(C2=CCCCC2=O)C1 (stereo not given),-0.496,-0.624,0.26,-0.67,1.01,0.567,0.475,1.02,-0.397,-0.242 (inactive)
C=CC1=C[C@H](O)[C@@H]2O[C@@H]2C12OCCCO2,0.837,0.661,0.172,0.429,-0.285,0.151,-0.722,0.0863,-0.159,0.571 (inactive)
CC(C)=NO[C@H](C)c1cn([C@H](CO)Cc2ccccc2)nn1,1.28,0.464,0.548,0.991,0.139,0.137,-0.34,0.137,-0.026,-1.69 (inactive)
Cn1c(=O)n2n(c1=O)[C@H]1[C@H](O)[C@@H]3O[C@@H]3C(=O)[C@H]1CC2,-0.0542,0.827,-0.515,0.289,0.537,0.348,-0.572,0.455,0.138,-0.28 (inactive)
C=COC[C@@H]1CN2[C@@H](CC[C@@H](C)[C@@H]2c2ccc(Br)cc2)C(=O)O1,-0.559,0.151,0.18,0.212,0.0793,-0.285,-1.25,0.0005,-0.0681,0.49 (inactive)
CC(C)CON=C1C[C@@H](O)[C@@H](O)[C@@H]2[C@@H]3C(=O)N(c4cccc(Oc5ccccc5)c4)C(=O)[C@@H]3CC[C@@H]12,0.89,0.762,0.0599,1.02,0.266,0.314,-0.289,0.13,0.561,-0.172 (inactive)
COC(=O)CC=C[C@@H](C)[C@@H](C=NOC[C@H]1O[C@H](c2ccccc2)C=C[C@@H]1Oc1ccc(OC)cc1)OC,0.162,-0.499,-0.103,-0.313,0.22,-0.435,0.0691,-0.0398,-0.0524,0.4 (inactive)
O=C1C[C@@H](O)[C@@H](O)[C@@H]2[C@@H]3C(=O)N(Cc4ccc5c(c4)OCO5)C(=O)[C@@H]3CC[C@H]12,0.324,0.923,0.381,0.735,0.243,0.19,0.733,0.428,-0.203,-0.56 (inactive)
COC(=O)[C@H](C)NC(=O)CCC1CC(OC(=O)NCc2ccc3c(c2)OCO3)CC2(CCCC(COC(=O)NCCc3ccccc3OC)O2)O1 (stereo not given in full),0.911,0.638,-0.122,0.626,-0.0381,-0.0304,0.159,-0.0317,0.817,0.559 (inactive)
CON=Cc1ccc(C(=O)N2[C@H](c3ccc(C)cc3)[C@@H](C)CC[C@H]2C(=O)OC)cc1,2.72,0.73,-0.176,0.53,0.419,0.412,-0.0876,0.595,0.112,-1.06 (inactive)

Compound,composite z-score [1],composite z-score [2],composite z-score [3],composite z-score [4],composite z-score [5],composite z-score [6],z-score [7],composite z-score (Lefty1),composite z-score [8],z-score [9]
CC(CCN1CCc2nc(-c3ccccc3)c(-c3ccccc3)cc2C1)=NOC[C@@H](O)COCc1ccco1,0.567,0.697,0.475,0.19,1.15,0.496,2,1.03,0.679,-1.46 (inactive)
CCc1cc2c(nc1CC)CCN(CCC(C)=NOC[C@H]1O[C@H](c3ccccc3)C=C[C@@H]1Oc1ccc(OC)cc1)C2,0.287,-0.121,-0.0388,0.0851,0.209,-0.155,1.51,0.568,-0.0263,0.698 (inactive)
CC(=O)OC[C@H]1O[C@H](C#Cc2ccccc2)C=C[C@@H]1OC(C)=O,-0.223,0.262,-0.203,0.81,0.272,0.271,0.277,0.517,-0.361,-2.26 (inactive)
CON=CC[C@@H]1C=C[C@H](OC(C)=O)[C@@H](COC(C)=O)O1,0.0374,-0.534,0.538,-0.146,0.606,0.495,0.296,0.596,0.0389,0.218 (inactive)
O=C1CCCC=C1C(O)CCCCBr (stereo not given),3.06,0.466,-0.0308,0.798,1.01,0.306,1.04,0.564,1.28,-1.97 (inactive)
O=C1OCCC=C1C(O)CCc1ccccc1 (stereo not given),-0.139,0.638,-0.226,0.913,0.347,0.332,-0.602,0.299,0.412,0.151 (inactive)
CCOC(=O)[C@H](Cc1ccccc1)NC(=O)CCC1CC(OC(=O)NCc2ccc3c(c2)OCO3)CC2(CCCC(COC(=O)NCCc3ccccc3OC)O2)O1 (stereo not given in full),0.969,1.2,0.492,1,1.07,1.32,-0.654,1.36,0.63,0.274 (inactive)
O=C1[C@H]2[C@H]3[C@H](O)[C@H](O)CC(=NO[C@@H]4O[C@H](CO)[C@@H](O)[C@H](O)[C@H]4O)[C@H]3CC[C@H]2C(=O)N1c1cccc(Oc2ccccc2)c1,1.25,0.394,0.199,0.574,0.423,0.445,-0.873,0.802,0.13,1.14 (inactive)
CCOC(=O)[C@H](CC(C)C)NC(=O)CCC1CC(OC(=O)NCCc2ccc(F)cc2)CC2(CCCC(COC(=O)NCCc3ccccc3OC)O2)O1 (stereo not given in full),1.35,0.903,0.0376,0.956,0.236,0.399,0.848,0.522,0.0393,0.109 (inactive)
CCOC(=O)[C@H](CC(C)C)NC(=O)CCC1CC(OC(=O)NCc2cccc3ccccc23)CC2(CCCC(COC(=O)NCCC(C)C)O2)O1 (stereo not given in full),-0.121,0.572,-0.394,0.123,0.364,0.92,0.652,0.606,0.0877,-0.0038 (inactive)
C#CCCCON=C1[C@H]2CCn3c(=O)n(-c4ccccc4)c(=O)n3[C@H]2[C@H](O)[C@@H]2O[C@H]12,0.303,0.875,0.093,0.436,0.295,0.27,0.94,0.66,0.107,-1.32 (inactive)
CCOC(=O)C1=NO[C@@]2(C=C(Br)C3(OCCCO3)[C@H]3O[C@H]32)C1,0.968,0.228,0.0306,0.982,1.43,1.14,-0.0326,1.04,0.818,-0.279 (inactive)
CO[C@H]1COC(=O)CC=C[C@H](C)[C@@H](OC)COC(=O)[C@@H](C)NC(=O)CC=C[C@@H]1C,0.437,-1.32,-0.535,-1.31,1.45,1.1,-1.05,1.47,0.0216,0.674 (inactive)
C[C@@H]1C=CCC(=O)OC[C@H]2O[C@@H](C=C[C@@H]2O)[C@H](C)C=CCC(=O)OC1,0.341,-0.813,1.7,-1.06,1.56,1.98,2.16,1.71,-0.513,-1.82 (inactive)
O=C1[C@H]2[C@H]3[C@H](O)[C@H](O)CC(=NOC[C@@H](O)COCc4ccco4)[C@H]3CC[C@H]2C(=O)N1c1ccc(F)cc1F,-0.385,0.553,-0.0614,-1.6,-0.868,-1.01,0.383,-0.0889,0.972,-0.243 (inactive)
CC(C)C[C@H](NC(=O)CCC1CC(OC(=O)NCc2cccc3ccccc23)CC2(CCCC(COC(=O)NCc3ccccc3)O2)O1)C(=O)NCC(c1ccccc1)c1ccccc1 (stereo not given in full),0.231,1.13,0.383,0.803,0.909,1.27,1.09,1.07,0.493,0.43 (inactive)
